Screens (PubChem)
Tau ThT inhib: tau fibrillization inhibition (ThT binding); actives 2.1% (n = 270,000); recombinant tau K18 P301L, heparin-induced fibrillization, ThT fluorescence; Potency, µM (titrated, usually from 57.4 µM), hits mostly inhibitors; AID 1460; note: nearly all actives have a fitted effect of over 55% in size
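Fibril formation assay: tau K18 P301L at 15 uM with trace Alexa 594 label, heparin inducer 20 uM, pH 7 sodium acetate buffer, 37 C for 6 hr; endpoint ThT signal.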
USP1-UAF1 inh: inhibitors of human USP1/UAF1 deubiquitinase; actives 0.23% (n = 390,000); Potency, µM (doses to about 57.1 µM), hits mostly inhibitors; recombinant USP1/UAF1, Ub-Rhodamine cleavage fluorescence; AID 743255; note: nearly all actives have a fitted effect of over 60% in size
Target sequence (O94782 whole entry, looked up): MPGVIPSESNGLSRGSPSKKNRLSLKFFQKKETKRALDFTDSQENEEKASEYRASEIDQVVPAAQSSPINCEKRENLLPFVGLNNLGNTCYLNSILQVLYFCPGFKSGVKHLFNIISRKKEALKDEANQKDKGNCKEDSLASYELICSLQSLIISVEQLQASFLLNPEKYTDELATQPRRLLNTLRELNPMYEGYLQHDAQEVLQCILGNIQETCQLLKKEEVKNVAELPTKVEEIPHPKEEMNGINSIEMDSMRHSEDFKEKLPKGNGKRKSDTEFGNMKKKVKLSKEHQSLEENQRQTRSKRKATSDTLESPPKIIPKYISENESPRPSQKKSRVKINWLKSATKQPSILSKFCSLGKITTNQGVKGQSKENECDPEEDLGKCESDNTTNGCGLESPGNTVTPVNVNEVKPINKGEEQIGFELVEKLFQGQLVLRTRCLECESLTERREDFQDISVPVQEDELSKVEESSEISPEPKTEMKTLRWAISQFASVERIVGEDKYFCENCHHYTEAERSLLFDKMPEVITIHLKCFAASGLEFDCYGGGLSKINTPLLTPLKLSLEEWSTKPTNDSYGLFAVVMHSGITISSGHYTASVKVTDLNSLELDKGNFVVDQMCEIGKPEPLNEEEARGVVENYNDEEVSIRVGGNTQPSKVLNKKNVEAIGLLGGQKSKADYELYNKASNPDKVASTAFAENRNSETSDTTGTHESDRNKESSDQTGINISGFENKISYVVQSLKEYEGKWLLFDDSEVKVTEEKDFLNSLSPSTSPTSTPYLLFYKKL
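USP1/UAF1 complex at 1 nM was preincubated with compound for 15 min at room temperature, then Ub-Rho substrate (150nM final) was added. Fluorescence (480/540 nm) was read kinetically, 6 reads every 60 seconds.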
Tau fluor counter: counter-screen for tau fibril formation inhibitors; Potency, µM (highest dose often 57.7 µM); tau K18 P301L Alexa594 fluorescence, heparin fibrillization; AID 1463; actives 0.93% (n = 280,000); note: nearly all actives have a fitted effect of over 55% in size
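Human tau K18 P301L (15 uM unlabeled, 0.24 uM Alexa 594-labeled) in 100 mM sodium acetate pH 7 with 20 uM heparin, 6 hr at 37 C. ThT 30 uM added, 1 hr ambient; Alexa 594 FP and total fluorescence read at 555/632 nm.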
FBPA coupling cs: counter-screen for Giardia aldolase inhibitors: coupling enzyme system | coupling enzyme system counterscreen, AmpLite Red fluorescence | actives 0.67% (n = 290,000) | activity change, negative = inhibition, % at 58.2 µM, hits read low; in the data active = activity change below about -30%
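Final compound at 57.5 uM, incubated 10 min at RT with coupling enzyme reagent (glyceraldehyde-3-phosphate), then 20 min with substrate and AmpLite Red detection. Fluorescence read at 525/598 nm; tests interference with the coupling assay, not aldolase inhibition.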
Tau FP inhib: tau fibrillization inhibition (FP); K18 P301L tau heparin fibrillization, Alexa594 FP, 6 h; Potency, µM (doses to about 57.7 µM), hits mostly inhibitors; actives 0.39% (n = 280,000); AID 1468; note: nearly all actives have a fitted effect of over 55% in size
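Quantitative HTS format: compounds meet 15 uM recombinant K18 P301L tau and Alexa 594-tau tracer in 100 mM sodium acetate pH 7; 20 uM heparin triggers fibrillization at 37 C over 6 hr; FP gives the signal.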
Large screens that a line does not name were inactive; ! = not confirmed by another sample; [ ] = remark or other dose. An excerpt weighted towards active compounds, which were near 2.3% of everything screened. Unless noted, calls come from the whole dose curve; as a rule, active = well fitted curve in the direction sought with a large enough effect; inconclusive = small, poorly fitted or top-dose-only effect, or another doubt; inactive = no such curve, though single readings can be large; an effect the other way counts as inactive or inconclusive.

Cc1oc2c(cc(NS(=O)(=O)c3ccc(C(C)C)cc3)c3ccccc32)c1C(=O)O	Tau ThT inhib inconclusive, USP1-UAF1 inh 28µM!
Oc1ccc(NCc2cccc(OCc3ccccc3)c2)cc1	Tau ThT inhib 28µM, USP1-UAF1 inh inconclusive, Tau fluor counter inconclusive, FBPA coupling cs -30, Tau FP inhib inconclusive
CC1CCc2onc(C(=O)N3CCN(c4ccccc4)CC3)c2C1 (centres undefined)	Tau ThT inhib inconclusive (no result: FBPA coupling cs)
CCOC(=O)c1cc2n(c1/N=C/N(C)C)-c1ccccc1C2=O	Tau ThT inhib 25.1µM, USP1-UAF1 inh 25.1µM, Tau fluor counter inconclusive, FBPA coupling cs -35.4, Tau FP inhib 25.1µM
Oc1ccccc1-c1nc(NCC2CCCO2)c2ccccc2n1 (centres undefined)	Tau ThT inhib inconclusive, Tau fluor counter inconclusive, Tau FP inhib inconclusive
CCOC(=O)/C(C#N)=C/C=C1\C=Cc2ccccc2N1CC	Tau ThT inhib 1.58µM, USP1-UAF1 inh inconclusive
CC(=O)Nc1ccc(NC(=O)c2ccco2)cc1	none
O=C(O)c1ccc(N/N=C/c2cc3c(cc2[N+](=O)[O-])OCO3)cc1	Tau ThT inhib 14µM
Cc1cccc(N2C(=O)CC(SC(=Nc3ccccc3)Nc3ccccc3)C2=O)c1 (centres undefined)	Tau fluor counter inconclusive, Tau FP inhib inconclusive
CCOc1ccc(NC(=S)NNc2ccnc3cc(Cl)ccc23)cc1	Tau ThT inhib 12.6µM, Tau fluor counter inconclusive
Cc1ccc(NC(=O)C(C)OC(=O)Cc2c[nH]c3ccccc23)cc1 (centres undefined)	none (no result: Tau ThT inhib, Tau fluor counter, FBPA coupling cs, Tau FP inhib)
CC1(C)Cc2c(ccc3ccccc23)C2=C(C(=O)N3CCCC3)C(=O)C(=O)N21	FBPA coupling cs -45
CCc1ccc(-c2csc3[n+]2CCN3C(C)=O)cc1	Tau ThT inhib 25µM, Tau FP inhib inconclusive
COC(=O)C1=C(C)NC(=O)/C1=C\c1cc(C)n(-c2cc(C)cc(C)c2)c1C	Tau ThT inhib 20µM, Tau fluor counter inconclusive
CCCCC(=O)/C=C/n1c(=S)oc2ccccc21	Tau ThT inhib 14µM, Tau FP inhib inconclusive
Cc1cccc(C2NC(=O)c3c(sc4c3CCN(C)C4)N2)c1O (centres undefined)	Tau ThT inhib 15.8µM, USP1-UAF1 inh inconclusive (no result: FBPA coupling cs)
O=C(Nc1cccc(F)c1)c1cccnc1NCCc1ccccc1	Tau fluor counter inconclusive, Tau FP inhib 17.8µM
CC(=O)c1ccc(N2C(=O)C3C(C2=O)C(C(=O)c2ccc(Cl)cc2)N2CCCC32)cc1 (centres undefined)	Tau ThT inhib inconclusive, USP1-UAF1 inh 18µM
COCCN1C(=S)N[C@@H](c2ccccc2)C(C(=O)OC)=C1C	none (no result: Tau ThT inhib, USP1-UAF1 inh, Tau fluor counter, Tau FP inhib)
O=c1[nH]c2ccc(Br)cc2c(-c2ccccc2)c1CN1CCOCC1	Tau ThT inhib 22µM, USP1-UAF1 inh inconclusive, Tau FP inhib inconclusive
O=C(NC(=S)Nc1ccccc1N1CCCC1)c1ccco1	Tau ThT inhib inconclusive, USP1-UAF1 inh inconclusive, Tau fluor counter inconclusive, FBPA coupling cs -37.7
O=S(=O)(c1ccc2nc(-c3ccccc3)[nH]c2c1)N1CCN(c2cccc(Cl)c2)CC1	Tau fluor counter inconclusive, Tau FP inhib inconclusive
Cc1cc(-n2c(C)cc(C(=O)COc3ccc4ccc(=O)oc4c3)c2C)no1	none
COc1ccc(OCC(=O)Nc2nnc(S(=O)(=O)N3CCc4ccccc43)s2)cc1	Tau ThT inhib inconclusive (no result: FBPA coupling cs)
CCOC(=O)c1ccccc1NC(=O)CN1CCCN(Cc2cc(C)ccc2C)S1(=O)=O	none (no result: FBPA coupling cs)
CCN1C(=O)[C@H]2[C@@H]3[C@H](O)C=CC(=O)[C@H]3CC[C@H]2C1=O	none (no result: USP1-UAF1 inh)
CCOC(=O)C1CCN(C(c2ccccc2)c2c(O)cc(C)n(Cc3ccco3)c2=O)CC1 (centres undefined)	Tau ThT inhib inconclusive (no result: FBPA coupling cs)
COc1cc(C2Nc3cccc4cccc(c34)N2)cc(OC)c1O	Tau ThT inhib 15.8µM, Tau fluor counter 4.47µM[quencher], Tau FP inhib inconclusive
